Assay results published in ChEMBL document CHEMBL3433997, “St. Jude Leishmania screening dataset” (2016).

Target: Hexose transporter 1 (Plasmodium falciparum) (UniProt O97467)
Assay: ST_JUDE_LEISH: Cytotoxicity at 2uM final concentration against transgenic Leishmania Mexicana promastigotes LmPfHT that are glucose transport deficient and complemented with the Plasmodium falciparum hexose transporter. Activity is measured by DNA content using SYBR green in vitro
Assay type: functional

First: COc1cc(NCC2(CNCc3cn(Cc4ccccc4)c4ccccc34)CCCCC2)nc2ccccc12
Second: O=c1cc(NCCCNCc2cccc(Oc3ccccc3)c2)[nH]c2ccccc12
The inhibition of the first is lower: -0.02% for the first, 2.68% for the second.

Compared with `CO/C(=C\C=C\c1cc2cc(Cl)c(Cl)cc2[nH]1)C(=O)NCCCN1CCCC[C@@H]1C`, `O=C(/C=C/c1ccc(Cl)c(Cl)c1)NCCCCCN1CCCC(CNC(=O)c2sc3ccccc3c2Cl)C1` (stereo not given) is lower in inhibition: 2.51% for the first, -2.38% for the second.

Going from `COc1ccc(NC(=O)Nc2cccc(-c3cccc(-c4nc5cc(F)ccc5[nH]4)c3)c2)cc1` to `CC(=O)Nc1ccc(C(=O)Nc2cccc(-c3ccc(-c4nc5cc(C(F)(F)F)ccc5[nH]4)cc3)c2)cn1`, the inhibition falls from 1.38% to -0.8%.

Compared with `CCCc1cc(Cc2cnc(N)nc2N)cc2c1OC(C)C2C` (stereo not given), `CCOc1ccc(Cc2c(C)nc3nc(N)nc(N)c3c2C)cc1` is higher in inhibition: 8.61% for the first, 41.5% for the second.

Compared with `CN1CCC(C(=O)Nc2ccc(-c3ccc(-c4nc5ccccc5[nH]4)cc3)cc2)CC1`, `NC(=O)c1cccc(C(=O)Nc2cccc(-c3csc(-c4nc5ccccc5[nH]4)c3)c2)c1` is higher in inhibition: 1.48% for the first, 2.2% for the second.

First: COc1ccc(CN2CCC(Oc3cccc(NC(=O)c4ccc(C(F)(F)F)cc4)c3)CC2)cc1
Second: O=C(Nc1ccc(OC2CCN(Cc3ccc(F)cc3)C2)c(Cl)c1)c1cccs1 (stereo not given)
The inhibition of the first is lower: 1.18% for the first, 2.25% for the second.

Going from `CC(C)OC(=O)c1ccccc1S(N)(=O)=O` to `CNC(=O)c1ccccc1Nc1nc(Nc2ccc(C(=O)O)cc2)ncc1Cl`, the inhibition falls from 12.7% to 1.77%.

Going from `c1cncc(Oc2ccc(Nc3ccnc4cc(-c5cccc(CNCCN6CCOCC6)c5)ccc34)cc2)c1` to `O=C1CCCN1CCCNCc1cccc(-c2cccc(-c3nc4cc(C(F)(F)F)ccc4[nH]3)c2)c1`, the inhibition rises from -1.57% to 3.94%.

Compared with `Cc1cnccc1/C=C/c1cccc(OCCCN2CCc3ccc(S(C)(=O)=O)cc3CC2)c1`, `O=C(NCCCCCN1CCC(c2c[nH]c3ccccc23)CC1)c1ccc(-c2ccccc2)nc1` is lower in inhibition: 2.58% for the first, 2.42% for the second.

Going from `Cc1cc(Nc2nc(Nc3cccc(Cl)c3)nc3ccccc23)n[nH]1` to `Cc1[nH]c(C)c(-c2ccc(-c3ccccc3)nc2)c(=O)c1Br`, the inhibition falls from 17.2% to 0.36%.

First: COc1cc(Nc2nccc(N3CCC(NC(=O)c4cccc(NC(C)=O)c4)C3)n2)cc(OC)c1OC (stereo not given)
Second: COc1cc(-c2cnc(N)c(-c3nc4ccccc4[nH]3)c2)cc(OC)c1OC
The inhibition of the first is lower: 0.55% for the first, 9.19% for the second.

Compared with `CCCCN1CC[C@@H](CCC(O)c2cc(OCCC)nc3ccc(OC)cc23)[C@@H](CC)C1` (stereo not given in full), `CCCCCCCN1CCC(CCNc2ccnc3ccc(OC)cc23)CC1` is higher in inhibition: -1.53% for the first, 2.47% for the second.

Compared with `COc1ccccc1-c1ccc(CNC(=O)C(CN2CCN(C)CC2)c2ccccc2)cc1` (stereo not given), `CC(C)Sc1nc2c(c(=O)n1CCc1ccccc1)C1(CCCCC1)Cc1ccccc1-2` is lower in inhibition: 1.12% for the first, -1.14% for the second.

First: Cc1ccnc(NC(c2ccc(Cl)c([N+](=O)[O-])c2)c2ccc3cccnc3c2O)c1 (stereo not given)
Second: CCOC(=O)c1cnc2c(C(F)(F)F)cccc2c1Nc1ccc(O)cc1
The inhibition of the first is lower: -0.87% for the first, 8.44% for the second.

Compared with `Cc1cc(-c2nc3ccc(N4CCN(C)CC4)cc3[nH]2)nn1Cc1cc(Cl)ccc1OCC(C)C`, `O=C(CCCCCNC(=O)c1ccc(O)c(-c2ccc(Cl)c(Cl)c2)c1)NCCN1CCOCC1` is higher in inhibition: 1.76% for the first, 3.57% for the second.

First: Cc1ccc(N2C(=O)C3C(C2=O)C2(c4ccccc4)C(=O)C3(c3ccccc3)C(c3ccccc3)=C2c2ccccc2)cc1 (stereo not given)
Second: CC(C)NCc1ccc(-c2ccc(NC(=O)c3ccc(C#N)cc3)cc2)cc1
The inhibition of the first is lower: 0.67% for the first, 3.73% for the second.

Going from `NCCCNc1nc(Nc2ccc(C(F)(F)F)cc2F)c2c(=O)[nH]ccc2n1` to `FC(F)(F)c1cccc(Nc2nc3nonc3nc2NC2C3CC4CC(C3)CC2C4)c1` (stereo not given), the inhibition falls from 3.63% to 1.79%.

Going from `CCCc1ccccc1OCC(O)CN(C1CCCC1)C1CCCC1` (stereo not given) to `CCN1CCc2c1cc(C(=O)N[C@@H](Cc1ccccc1)[C@H](O)CNC(C)(C)c1cccc(C(F)(F)F)c1)cc2N1CCCCS1(=O)=O`, the inhibition falls from 6.68% to -3.32%.

First: CNC(=O)c1c(NC(=O)c2cccs2)sc2c1CCCC2
Second: COC(=O)c1ccc(CC(C)NCC(O)c2ccc(C(O)CNC(C)Cc3ccc(C(=O)OC)cc3)cc2)cc1 (stereo not given)
The inhibition of the first is lower: 1.4% for the first, 1.69% for the second.

First: Cc1ccc2[nH]c(NC#N)nc2c1
Second: CCN(CC)/C(=N/C(=N)NCc1cccc(Cl)c1)NCCCCCCN/C(=N\C(=N)NCc1cccc(Cl)c1)N(CC)CC
The inhibition of the first is lower: 0.67% for the first, 4.83% for the second.
